High-throughput results: PubChem, Buhrlage Lab, Dana-Farber Cancer Institute and Novartis Institutes for BioMedical Research (Cambridge, Mass)
USP30 inh: human USP30 deubiquitinase inhibition; Q70CQ3; purified USP30, Ub-rhodamine cleavage fluorescence; AID 1645860; 47,000 tested, 5.3% active; inhibition, % at 25 µM
Target sequence (Q70CQ3 whole entry, looked up): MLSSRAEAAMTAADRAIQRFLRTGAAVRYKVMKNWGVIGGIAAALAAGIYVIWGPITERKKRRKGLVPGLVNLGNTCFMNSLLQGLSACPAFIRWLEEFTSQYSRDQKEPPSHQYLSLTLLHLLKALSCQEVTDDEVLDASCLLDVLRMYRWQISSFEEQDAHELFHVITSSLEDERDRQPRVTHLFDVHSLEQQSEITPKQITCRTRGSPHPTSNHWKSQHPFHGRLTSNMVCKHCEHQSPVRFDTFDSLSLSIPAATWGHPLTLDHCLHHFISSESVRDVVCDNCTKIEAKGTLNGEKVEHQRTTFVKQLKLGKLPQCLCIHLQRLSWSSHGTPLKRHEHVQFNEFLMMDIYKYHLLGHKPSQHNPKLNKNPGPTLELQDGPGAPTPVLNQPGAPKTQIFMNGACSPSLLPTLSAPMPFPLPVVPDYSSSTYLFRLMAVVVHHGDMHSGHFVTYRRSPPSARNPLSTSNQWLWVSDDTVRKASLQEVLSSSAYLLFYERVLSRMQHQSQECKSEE
USP17 inh: human USP17-like deubiquitinase inhibition; A8MUK1; purified USP17, Ub-rhodamine cleavage fluorescence, 3 h; inhibition, % at 50 µM; 47,000 tested, 6.5% active
USP8 inh: inhibitors of human USP8 deubiquitinase; purified USP8, Ub-rhodamine cleavage fluorescence, 30 min; inhibition, % at 20 µM; 47,000 tested, 4.2% active; AID 1645853
USP28 block: blocks human USP28 ubiquitin-rhodamine cleavage; Q96RU2; purified USP28, Ub-rhodamine cleavage fluorescence, 30 min; inhibition, % at 25 µM; 47,000 tested, 3% active
Active calls of the source: *; . = no result shown. This is a sample that favours compounds with a hit; in the whole collection about 13% have one here. No stated cut-off is given here; in the data, active means inhibition above about 30%; inactive means the rest.

SMILES	USP30 inh	USP17 inh	USP8 inh	USP28 block
Cc1nnc(-c2ccc3ccn(CC(=O)NC4CCCCCC4)c3c2)o1	16.4	6.6	24.2	7.1
COC(=O)c1c(NC(=O)Cc2coc3c(C)c(C)ccc23)sc2c1CCCC2	-33.7	-12.2	-4.0	-11.0
COc1cccc(C2CCNc3ccccc3N2)c1 (stereo unspecified)	-133.9	36.0*	74.0*	-23.0
CCCCN1CC(C(=O)Nc2ccc(C(=O)Nc3ccc(Cl)c(Cl)c3)cc2)CC1=O (stereo unspecified)	-20.3	-8.7	-15.7	-19.8
CC1=CC[C@]2(C)C[C@@H](O)[C@](O)(C(C)C)C2CC1 (stereo partly specified)	32.3*	0.5	5.5	1.4
O=C(CSc1ccc(N2CCC(C(=O)NC3CC3)CC2)nn1)Nc1cccc(Cl)c1	-91.1	37.7*	-9.9	-17.9
COCCN1C(=O)c2ccccc2C(C(=O)Nc2cccnc2)C12CCCCC2 (stereo unspecified)	13.0	9.3	19.0	10.1
COc1cccc(-n2cc(C(=O)N3CCN(c4ccccn4)CC3)c3ccccc3c2=O)c1	14.6	-2.6	-29.9	-0.5
N#Cc1ccc(-c2ccc(OCC(=O)Nc3ccc4c(c3)OCO4)cc2)cc1	28.6	55.5*	43.3*	3.7
CCCSc1nc(N)c2c3c(sc2n1)COC(C)(C)C3	-13.1	46.9*	3.5	-10.8
COc1ccc(-c2c(-c3ccc(OCCN4CCOCC4)cc3O)n[nH]c2C)cc1OC	-23.5	0.9	54.6*	-16.4
O=C(/C=C/c1ccccc1)OCC(=O)c1ccc(-n2nncc2-c2ccco2)cc1	-89.7	-6.8	20.5	-4.3
CCNc1oc(-c2ccc(S(=O)(=O)N3CCCCC3)cc2)nc1C#N	3.4	63.3*	4.0	7.3
Cc1ccc(NC(=O)c2nc(C)n(C3CCN(S(C)(=O)=O)CC3)c2C)cc1	-14.2	-0.8	2.6	0.4
CCCC(O)CCCCCCCc1cc(O)cc(O)c1C(=O)OC(CCC)CCCCCCCc1cc(O)cc(O)c1 (stereo unspecified)	20.2	91.1*	14.7	25.5
CCCn1c(=O)[nH]c2c(C(=O)N3CCCC(C)C3)snc2c1=O (stereo unspecified)	10.2	-1.2	23.5	4.7
O=S(=O)(Nc1ccc(O)cc1)c1ccc2oc3ccc(S(=O)(=O)Nc4ccc(O)cc4)cc3c2c1	34.1*	54.5*	2.2	22.9
Cc1ccc2nc(-c3ccc(NC(=O)COc4ccc5c(c4)OCO5)cc3)sc2c1	2.9	14.0	26.1	0.9
O=C(O)CCNC(=O)C1CCC(Cn2cnc3ccccc3c2=O)CC1 (stereo unspecified)	13.9	1.7	4.2	5.4
O=C(CCc1ccccc1)NC(c1ccccc1)c1ccccc1	27.0	16.3	-5.9	-0.6
COc1ccc(C)cc1NC(=O)Cn1c(C)cc(C)c1-c1nc(C(C)C)no1	30.6*	23.8	14.3	7.4
COc1ccc(CNC(=O)c2ccc(-c3nnc(-c4ccccc4)o3)cc2)cc1OC	41.9*	25.3	13.8	9.9
CC(C)c1ccc(NC(=O)COc2nncc3ccccc23)cc1	33.2*	22.0	0.5	11.8
Cc1nc2nc(CN(C(=O)COc3ccccc3)c3ccccc3)nn2c(C)c1Cl	36.4*	4.3	11.8	9.2
Cc1cccc(N2CCN(C(=O)c3csc(C(=O)NC4CC4)n3)CC2)c1	-7.1	-8.1	-21.6	-9.0
SMILES	USP30 inh	USP17 inh	USP8 inh	USP28 block
CC(Oc1ccc(Cl)cc1)C(=O)Nc1ccc2c(c1)CCC2 (stereo unspecified)	31.8*	25.0	17.0	17.6
Cn1c(=O)c2c(ncn2CC(=O)OCc2c(F)cccc2Cl)n(C)c1=O	26.1	9.2	23.9	12.5
COc1ccc(C2c3c(C)nn(-c4ccccc4)c3Oc3ncn4nc(-c5ccc6ccccc6n5)nc4c32)cc1OC (stereo unspecified)	21.2	-2.0	-87.6	16.7
Cc1cc(C)cc(NC(=O)C2CC(=O)Nc3nc4ccccc4n32)c1 (stereo unspecified)	4.9	-1.5	46.1*	-3.6
Cc1cc(C)n(-c2ccc(C(=O)Nc3cccc(S(=O)(=O)N4CCCC4)c3)cc2)n1	74.2*	28.8	-17.9	69.4*
N#Cc1ccc(NC(=O)c2cccc(OCc3ccccc3)c2)cc1	-1.3	3.1	-0.1	22.0
COc1ccc(CC(=O)NCc2cc3ccccc3s2)cc1OC	-23.2	-5.7	-19.6	8.7
CC(C)(C)c1noc(-c2ccnc(-n3cnc(C(=O)N4CCOCC4)c3)c2)n1	-0.3	-4.8	-12.7	-1.1
Cc1ccc(S(=O)(=O)N(C)c2ccc(OCC(=O)Nc3ccccc3)cc2)cc1	18.1	8.7	0.0	16.4
O=C(NCc1ccc(Cl)cc1)c1noc2c1CCc1sccc1-2	-24.9	29.8	74.7*	-4.7
CNc1nccnc1C1CN(C(=O)c2ccc3ncccc3c2)CCO1 (stereo unspecified)	19.2	6.4	9.1	6.9
COc1cccc(OCCCn2c(C(C)NC(=O)c3ccco3)nc3ccccc32)c1 (stereo unspecified)	-7.7	50.8*	2.3	-5.6
COc1cccc(NC(=O)COc2ccc3c(c2)CCC3)c1	2.1	8.0	-5.9	15.6
